Shown are actives, neighbours in structure and some others; about 1.5% of the full set was active somewhere.
CCHF vOTU inh: blocks the CCHF virus ovarian tumor domain protease | CCHFV vOTU protease, Pep-AMC fluorescence | inhibition, % at 11.5 µM | actives 0.55% (n = 370,000) | AID 651958; in the data active = inhibition above about 30%; note: 0% = vehicle wells with enzyme and 100% = no enzyme wells
PriA SSB inh: K. pneumoniae PriA-SSBct interaction inhibition; actives 0.6% (n = 430,000); AlphaScreen SSBct-PriA binding, biotinylated peptide; AID 1272365; inhibition, % at 33 µM; in the data active = inhibition mostly above about 37%, no sharp cut-off; inactive = mostly below about 20%;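 note: plate controls were negative control peptide for no effect and reference peptide for full effect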
DUSP3 inh: DUSP3 (human) phosphatase inhibition. P51452. recombinant VHR phosphatase, pNPP absorbance. inhibition, % at 13.3 µM. actives 0.52% (n = 290,000). AID 1654; in the data active = inhibition above about 50%
PrPC surface inh: cell surface PrPC inhibition, primary TR-FRET screen. inhibition, % at 13.8 µM. TR-FRET read-out. P04156. actives 0.43% (n = 370,000). AID 720596; in the data active = inhibition above about 24%; note: 0% = median of the test wells and 100% = reference compound wells
TcdB inh: blocks C. difficile toxin B glycohydrolase activity. inhibition, % at 9.99 µM. actives 0.24% (n = 350,000). TcdB glycohydrolase enzymatic assay, plate reader. P18177; in the data active = inhibition above about 10%
BH1578 lux ind: quorum light induction in luxS cqsA deficient V. cholerae; AID 588436; activation, % at 18.7 µM; V. cholerae BH1578 lux reporter, luminescence, 6 h; actives 0.16% (n = 350,000); in the data active = activation mostly above about 9.7%, no sharp cut-off
Starred values were filed as active, the others as inactive; i = inactive; nt = no result given; + = active, no number.

SMILES | CCHF vOTU inh | PriA SSB inh | DUSP3 inh | PrPC surface inh | TcdB inh | BH1578 lux ind
CCCN1CCN(CCCNC(=O)c2cc3c(=O)oc4ccc(C)cc4c3s2)CC1 | -13 | -8 | 50* | 6 | 0 | 0
COc1ccc(C(=O)NC(C(=O)NCc2ccccc2OC)C(C)C)cc1 (stereo not drawn) | 12 | -23 | 8 | -8 | 15* | -2
COc1ccc(-c2[nH]n3c(=O)cc(C)nc3c2C)cc1OC | nt | -4 | nt | nt | nt | nt
CCC(NC(=O)c1ccccc1NC(=O)c1ccccc1)C(=O)OC (stereo not drawn) | -3 | 52* | -15 | -1 | 1 | 0
Cc1ccc(C(=O)Nc2nc3c(s2)CCC3C(=O)NCCn2nc(-c3ccco3)ccc2=O)cc1 (stereo not drawn) | nt | 4 | nt | nt | nt | nt
Cc1cc(NC(=O)c2cccc3ccccc23)n(-c2nc3c(cnn3-c3ccc(F)cc3)c(=O)[nH]2)n1 | nt | 43* | nt | nt | nt | nt
CCc1c(-c2ccccc2OC)ncn1Cc1cccc(-c2ccccc2)c1 | 12 | nt | nt | 23 | 1 | nt
CCc1ccc(C2=NN(C(=O)OC)C(O)(C(F)(F)F)C2)cc1 (stereo not drawn) | -1 | -4 | 52* | 2 | nt | -2
Cc1c(N=Nc2c(O)[nH]c(=S)[nH]c2=O)c(=O)n(-c2ccccc2)n1C | 19 | 53* | -8 | -3 | nt | 2
C/C(CCc1ccccc1)=N\NC(=O)C1C2CCCCC21 (stereo not drawn) | 8 | nt | -11 | 2 | 11* | i
O=C(Oc1cccc(OC(=O)c2ccco2)c1)c1ccco1 | 7 | 8 | 56* | -6 | 1 | 0
CN1/C(=C/C=C/c2n(C)c3cc([N+](=O)[O-])c([N+](=O)[O-])cc3[n+]2C)C(C)(C)c2ccccc21 | 13 | nt | nt | -75 | 12* | 1
Cc1ccc(C2C(=C(O)c3c(C)nc4ccccn34)C(=O)C(=O)N2CCN(C)C)o1 (stereo not drawn) | nt | -5 | nt | nt | nt | nt
COc1cccc(C(=O)N(CCCn2ccnc2)c2nc3ccc(C)cc3s2)c1OC | nt | 41 | nt | nt | nt | nt
COc1ccccc1CNC(=O)CCCn1nc(C)n2ccnc2c1=O | 6 | -9 | 6 | 2 | 1 | 1
O=C(NCCn1ccnc1-c1ncccn1)c1ccc(S(=O)(=O)N2CCOCC2)cc1 | nt | 92* | nt | nt | nt | nt
Cn1c2c(c(=O)[nH]c1=O)C(c1ccc(O)cc1)C1=C(N2)c2ccccc2C1=O (stereo not drawn) | 10 | 11 | 6 | -23 | -2 | 25*
CS(=O)(=O)N1CC(C(=O)NCCc2ccncc2)C1 | nt | -8 | nt | nt | nt | nt
Cc1noc(C)c1CC(=O)NCCn1nc(-c2ccsc2)cc1C1CC1 | nt | -11 | nt | nt | nt | nt
O=[N+]([O-])c1cnc(Nc2ccc(S(=O)(=O)Nc3nccs3)cc2)c([N+](=O)[O-])c1 | nt | 38* | nt | nt | nt | nt
C=CCN=c1scc(-c2ccc(Br)s2)n1/N=C/c1ccccn1 | nt | i | nt | nt | nt | nt
CCOC(=O)c1c(C)c(C(=O)N2CCc3ccccc3C2)c(C)n1CC | -3 | 39* | 22 | 1 | nt | -1
O=C(Nc1ccc(OC(F)(F)F)cc1)Nc1c[nH]c2ccccc12 | nt | 17 | nt | nt | nt | nt
COc1ccc(S(=O)(=O)Nc2ccccc2C(=O)Nc2ccc(OC)cc2[N+](=O)[O-])cc1 | nt | 44* | nt | nt | nt | nt
CC(C)(C)NC(=O)N1CCC(CNC(=O)c2cc(Br)cs2)CC1 | nt | -1 | nt | nt | nt | nt
SMILES | CCHF vOTU inh | PriA SSB inh | DUSP3 inh | PrPC surface inh | TcdB inh | BH1578 lux ind
COc1cccc(/C=C/C(=O)OCC(=O)c2ccc[nH]2)c1 | -13 | nt | nt | 9 | -1 | 0
CN1CC(C(=O)N2CCC(Oc3cccnc3)CC2)CC1=O (stereo not drawn) | nt | -3 | nt | nt | nt | nt
COc1cccc(CN(C)CC(=O)Nc2cc(S(=O)(=O)N3CCCC3)ccc2Cl)c1OC | 7 | 42* | nt | 0 | 3 | i
Cc1cc(NC(=O)CSc2nc(C3CCCCC3)nc3ccccc23)no1 | 2 | -10 | 10 | 14 | nt | 0
COc1ccc(N2CCN(Cc3csc(C)c3-c3ccc(C)cc3)CC2)cc1 | -2 | 91* | 10 | -1 | 1 | -1
CCOC(=O)N1CCN(C(=S)NC(=O)c2ccc(F)c(F)c2)CC1 | 11 | -9 | 22 | -4 | 11* | i
Cc1ccc(C(=O)Nc2ccc(N3CCCC3)cc2)cc1 | 6 | -5 | 12 | 5 | 0 | 0
CCOc1cc(C(=O)Nc2ccc(S(=O)(=O)Nc3nccs3)cc2)cc(OCC)c1OCC | nt | -8 | nt | nt | nt | nt
CCCCCn1c2c(c(=N)c3ccccc31)CCC2 | -1 | -1 | 9 | 10 | 2 | i
CCc1cc(-c2n[nH]c(C)c2-c2nc(C)cs2)c(O)cc1OC | 1 | 9 | 28 | 3 | 12* | -1
Cn1cc(S(=O)(=O)CC(=O)N2CCCc3ccccc32)c2ccccc21 | 10 | 5 | 46 | -5 | 11* | -1
Cc1ccc2nc(SCC(=O)Nc3nonc3C)[nH]c2c1 | 10 | 0 | 54* | 10 | 1 | 0
COC(=O)c1sccc1S(=O)(=O)NCC(O)c1csc2ccccc12 (stereo not drawn) | nt | -3 | nt | nt | nt | nt
Cc1cc(C(=O)Nc2ncc(C)s2)c2ccccc2n1 | 0 | -7 | -9 | 14 | 10* | i
